Data from article PMC7819943, “Rice protein-binding microarrays: a tool to detect cis-acting elements near promoter regions in rice”.
In all, about 68,000 sequences were measured (“fluorescence intensity (a.u.)”: median about 9,100, highest 2% from about 16,000 on). This excerpt belongs to a sample that is enriched for the highest values.

molecular target: OsWRKY34 (Oryza sativa, UniProt Q0JBA9 1-250); test: protein-binding microarray (RPBM); PBS, 2% BSA, 51.3 ng/ul salmon testes DNA, 50 uM zinc acetate, 200 nM TF, 25 C, 1 h; high values mean tight binding; conditions: protein: recombinant; tags: N-terminal polyhistidine and DsRed monomer fusion (pET32a); label: CyDye5-dUTP incorporated in the synthesized complementary strand; 3' TTTTT single-stranded linker to array surface; dsDNA, one strand shown
In short: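 Binding signal is reported as fluorescence intensity per feature (arbitrary units) from an Axon 4000B scanner. Incubation used 200 nM of each Ni–NTA-purified, N-terminally polyhistidine- and DsRed-fused transcription factor from E. coli BL21-CodonPlus on a double-stranded custom Agilent array for 1 h at 25 °C, with 50 µM zinc acetate in the buffer, followed by washing.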

Chain of OsWRKY34 (Q0JBA9 entry or part of it): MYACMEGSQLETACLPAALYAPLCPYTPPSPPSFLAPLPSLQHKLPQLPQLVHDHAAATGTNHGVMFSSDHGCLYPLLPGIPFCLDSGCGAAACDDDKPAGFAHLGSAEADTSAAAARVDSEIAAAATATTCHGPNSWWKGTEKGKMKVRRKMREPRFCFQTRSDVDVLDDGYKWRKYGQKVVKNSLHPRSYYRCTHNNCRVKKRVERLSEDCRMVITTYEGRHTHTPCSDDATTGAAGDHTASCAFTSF

Q: For “TTGTGGATTTTTTTTTTTTGAGAGGGATGGGTGTTTGATTCGGAGTCACCTAGTGCAG”, which binding signal is on record?
A: 10900 fluorescence intensity (a.u.)

Q: How did the binding signal turn out when “TTGGGGTTCGTGGGGTCGAGAGGAAGGTGCGTGATCATACCGGAGTCACCTAGTGCAG” was run?
A: 11500 fluorescence intensity (a.u.)

Q: How did the binding signal turn out when “TTGTGGCAATGGCGGCGGTGGCGGTGGCGGTTGGGGTGGCCGGAGTCACCTAGTGCAG” was run?
A: 11500 fluorescence intensity (a.u.)

Q: Which binding signal does the source give for “AACAAACCAACCTAGGATACTACTGTCAATTTTCACAACCCGGAGTCACCTAGTGCAG” here?
A: 9280 fluorescence intensity (a.u.)

Q: “GGTCCGGCGGAAGTAGGGGCGGAAGTGCGGGCGGGAGATGCGGAGTCACCTAGTGCAG” was tested. Which binding signal did it give?
A: 9700 fluorescence intensity (a.u.)

Q: “TGAGTGGTGGGAGGAGTTAGCAAGTGGTTTGACCGTGGTTCGGAGTCACCTAGTGCAG” was tested. Which binding signal did it give?
A: 11800 fluorescence intensity (a.u.)

Q: How did the binding signal turn out when “TTTCATCAATTGCCTCTTGTATCAGCTACTATGCAATATACGGAGTCACCTAGTGCAG” was run?
A: 8850 fluorescence intensity (a.u.)

Q: How did the binding signal turn out when “AAAACACCAAATTAGTTTTATTAAAACTAACTTTCAAATACGGAGTCACCTAGTGCAG” was run?
A: 11900 fluorescence intensity (a.u.)

Q: With “CCTCCCTCACCGTCTTCCGCCTCGCCATCTCCAGCTCCGACGGAGTCACCTAGTGCAG” as the sequence, how does the binding signal read?
A: 10100 fluorescence intensity (a.u.)

Q: For “GCTTGGATTTTTTTTGTTGCTTTTGGTTGTTGTGATCCCTCGGAGTCACCTAGTGCAG”, which binding signal is on record?
A: 11800 fluorescence intensity (a.u.)

Q: “GGAGGAGGAGCTAGGGTTTCGGATGGGAGGAGGAGGAGGGCGGAGTCACCTAGTGCAG” was tested. Which binding signal did it give?
A: 8800 fluorescence intensity (a.u.)

Q: How did the binding signal turn out when “ATACTGTCATAGGATCTCGAGTACACCTGTTTTACAAGTTCGGAGTCACCTAGTGCAG” was run?
A: 8860 fluorescence intensity (a.u.)

Q: How did the binding signal turn out when “CTTTGTGCTGGACCGACGACGTCGTTCGCTCTTTTATCCTCGGAGTCACCTAGTGCAG” was run?
A: 9040 fluorescence intensity (a.u.)

Q: With “GACTTTATATGTGACTTTTTTTTTAACTTTTTCATAATTTCGGAGTCACCTAGTGCAG” as the sequence, how does the binding signal read?
A: 9730 fluorescence intensity (a.u.)

Q: With “GTACTACTCCAAATCGTGTTCCACATTTCTATTTTGCACACGGAGTCACCTAGTGCAG” as the sequence, how does the binding signal read?
A: 10200 fluorescence intensity (a.u.)

Q: For “GTGGGCCCCGCCCGTGTGATCGTGTCTCTGTTTCGTTTTCCGGAGTCACCTAGTGCAG”, which binding signal is on record?
A: 12100 fluorescence intensity (a.u.)

Q: “GCTAGACACAGGCAACCAAACACACCCTAACACTCACTGTCGGAGTCACCTAGTGCAG” was tested. Which binding signal did it give?
A: 9290 fluorescence intensity (a.u.)

Q: “TTTTTGGGGTTTTCTCTTCTTGATTGATTCGTTCTTGGCGCGGAGTCACCTAGTGCAG” was tested. Which binding signal did it give?
A: 13100 fluorescence intensity (a.u.)

Q: For “ATGATTTTTGGGTCATTTGGTTTGTTTTTGACTTTTGCAACGGAGTCACCTAGTGCAG”, which binding signal is on record?
A: 12100 fluorescence intensity (a.u.)

Q: Which binding signal does the source give for “CGAGGTTCTTTGCTTCATACTTTTTTTTGGTGTTCTACTTCGGAGTCACCTAGTGCAG” here?
A: 11200 fluorescence intensity (a.u.)

Q: With “CTGTCGTGTTTCCTCTGATTAGTTCATACAGCATCTGTTACGGAGTCACCTAGTGCAG” as the sequence, how does the binding signal read?
A: 17600 fluorescence intensity (a.u.)

Q: Which binding signal does the source give for “CGGCGGCGGCGACCGCGGGTAGGGTGGGTGGCGCGGGCCGCGGAGTCACCTAGTGCAG” here?
A: 9330 fluorescence intensity (a.u.)

Q: With “AAGGGCAGAGGAGAGGAGTTGCAGTGTGGTGTGTGGCATGCGGAGTCACCTAGTGCAG” as the sequence, how does the binding signal read?
A: 8870 fluorescence intensity (a.u.)

Q: For “ATGTGATTAAATGGAGGGTTTTCGGGGAGGGTTTTCGGGGCGGAGTCACCTAGTGCAG”, which binding signal is on record?
A: 24100 fluorescence intensity (a.u.)

Q: Which binding signal does the source give for “CTCGTTGTCGTGCTGCTTGTAATTCATCTAGTTTGTCTACCGGAGTCACCTAGTGCAG” here?
A: 10000 fluorescence intensity (a.u.)

Q: “GTGCGCGTTCTTGGTGTTATGGAGGCGGGTCTCGGCGGGGCGGAGTCACCTAGTGCAG” was tested. Which binding signal did it give?
A: 17600 fluorescence intensity (a.u.)

Q: “GCCGCTTGCCCTCGCAGCCGCTCCGCCTGCCTCCGCCCACCGGAGTCACCTAGTGCAG” was tested. Which binding signal did it give?
A: 10000 fluorescence intensity (a.u.)

Q: With “AGGTGTGTATCGTACCGTGGCGGGCGCTTTCCTGGTGGGGCGGAGTCACCTAGTGCAG” as the sequence, how does the binding signal read?
A: 10200 fluorescence intensity (a.u.)

Q: “CTTTAATAGTATAGCCAACTACTACCTCGGAATCACCTATCGGAGTCACCTAGTGCAG” was tested. Which binding signal did it give?
A: 20300 fluorescence intensity (a.u.)

Q: “TGTCAACCCGCGCCTCCGATTTCTCCAGCTTTTCTTTCCCCGGAGTCACCTAGTGCAG” was tested. Which binding signal did it give?
A: 12800 fluorescence intensity (a.u.)

Q: “TTTCTGTTTAACGTCAACCCGGCTGTTTTCGCCCGGTCAACGGAGTCACCTAGTGCAG” was tested. Which binding signal did it give?
A: 9040 fluorescence intensity (a.u.)

Q: For “CATCCCTAGTCGGCGTCTTGTCATCGCCGCCCCAATCTCGCGGAGTCACCTAGTGCAG”, which binding signal is on record?
A: 8260 fluorescence intensity (a.u.)

Q: How did the binding signal turn out when “GCCCCGAGCGGGCCGAGCTCCCATCGTCTCATCGCCCCAACGGAGTCACCTAGTGCAG” was run?
A: 11600 fluorescence intensity (a.u.)

Q: With “TTTTTGTTTTCTCAATTCGCGAATTTAATGCTTTTGTGTACGGAGTCACCTAGTGCAG” as the sequence, how does the binding signal read?
A: 9750 fluorescence intensity (a.u.)

Q: How did the binding signal turn out when “CTCCGTCACTCAGATTTAATACATGACTCTCTATTATTCCCGGAGTCACCTAGTGCAG” was run?
A: 9060 fluorescence intensity (a.u.)

Q: For “AAATATGGTGGGCCCCACATGGCTGCGCCTCAAGCTTCTCCGGAGTCACCTAGTGCAG”, which binding signal is on record?
A: 9100 fluorescence intensity (a.u.)

Q: “CATTATCGTCGTCGTCGTCGTCGTAGTCATGTCGTGGGGCCGGAGTCACCTAGTGCAG” was tested. Which binding signal did it give?
A: 8180 fluorescence intensity (a.u.)

Q: Which binding signal does the source give for “GGGGTTTCTCATGGGCCAACTATACATTCACACGCGGCCGCGGAGTCACCTAGTGCAG” here?
A: 17400 fluorescence intensity (a.u.)

Q: With “AATGTATGACGCCGTTGACTTTTTAACAAATATTTGACATCGGAGTCACCTAGTGCAG” as the sequence, how does the binding signal read?
A: 20300 fluorescence intensity (a.u.)

Q: “GTGATAGAAAAGTTGTGTGTGTATGAAATGTTTGATGCGACGGAGTCACCTAGTGCAG” was tested. Which binding signal did it give?
A: 8750 fluorescence intensity (a.u.)

Q: Which binding signal does the source give for “ATCTTTTCCGCTGTTGCTGCTCCTCCTTTCTCGCTCTCGCCGGAGTCACCTAGTGCAG” here?
A: 9750 fluorescence intensity (a.u.)

Q: With “TGTTTTTTTTCTTTCCGTATCTTTTTCTTTTTTTGGTTTTCGGAGTCACCTAGTGCAG” as the sequence, how does the binding signal read?
A: 19700 fluorescence intensity (a.u.)

Q: How did the binding signal turn out when “AGGTCAACAACCAGTGTCAAGATCTGACCATGCAATTAGCCGGAGTCACCTAGTGCAG” was run?
A: 17600 fluorescence intensity (a.u.)

Q: “AACGATGACGACGTGTGCGCGCTGTTGTTTTTTTGTCCCACGGAGTCACCTAGTGCAG” was tested. Which binding signal did it give?
A: 19700 fluorescence intensity (a.u.)

Q: For “TTCGGTTTTTCTCTTCATCATTTCTCTTTATTTCTTTCTCCGGAGTCACCTAGTGCAG”, which binding signal is on record?
A: 9290 fluorescence intensity (a.u.)

Q: With “GATGTGCCCTTTATTCACAACATTTAACAATTGTTACTTGCGGAGTCACCTAGTGCAG” as the sequence, how does the binding signal read?
A: 8520 fluorescence intensity (a.u.)

Q: How did the binding signal turn out when “TTAATTTCACGGTTTCATCTCGACATCTCATCATCTGTTTCGGAGTCACCTAGTGCAG” was run?
A: 12100 fluorescence intensity (a.u.)
